A selection: hits, their analogues and other compounds. The true share with any hit is near 12%.
JMJD2A Tudor = JMJD2A Tudor domain (human) inhibition | O75164 | AlphaScreen JMJD2A-Tudor / H3K4me3 peptide binding | Potency, µM (doses to about 114 µM), inactives show at the top dose activity change, negative = inhibition, usual class: inhibitors | hit rate 4.4% among 390,000; note: % is set by controls: 0 for no effect and ±100 for the full control effect; nearly all actives have a fitted effect of over 50% in size
Target sequence (O75164 whole entry, looked up, the tested form may be a part): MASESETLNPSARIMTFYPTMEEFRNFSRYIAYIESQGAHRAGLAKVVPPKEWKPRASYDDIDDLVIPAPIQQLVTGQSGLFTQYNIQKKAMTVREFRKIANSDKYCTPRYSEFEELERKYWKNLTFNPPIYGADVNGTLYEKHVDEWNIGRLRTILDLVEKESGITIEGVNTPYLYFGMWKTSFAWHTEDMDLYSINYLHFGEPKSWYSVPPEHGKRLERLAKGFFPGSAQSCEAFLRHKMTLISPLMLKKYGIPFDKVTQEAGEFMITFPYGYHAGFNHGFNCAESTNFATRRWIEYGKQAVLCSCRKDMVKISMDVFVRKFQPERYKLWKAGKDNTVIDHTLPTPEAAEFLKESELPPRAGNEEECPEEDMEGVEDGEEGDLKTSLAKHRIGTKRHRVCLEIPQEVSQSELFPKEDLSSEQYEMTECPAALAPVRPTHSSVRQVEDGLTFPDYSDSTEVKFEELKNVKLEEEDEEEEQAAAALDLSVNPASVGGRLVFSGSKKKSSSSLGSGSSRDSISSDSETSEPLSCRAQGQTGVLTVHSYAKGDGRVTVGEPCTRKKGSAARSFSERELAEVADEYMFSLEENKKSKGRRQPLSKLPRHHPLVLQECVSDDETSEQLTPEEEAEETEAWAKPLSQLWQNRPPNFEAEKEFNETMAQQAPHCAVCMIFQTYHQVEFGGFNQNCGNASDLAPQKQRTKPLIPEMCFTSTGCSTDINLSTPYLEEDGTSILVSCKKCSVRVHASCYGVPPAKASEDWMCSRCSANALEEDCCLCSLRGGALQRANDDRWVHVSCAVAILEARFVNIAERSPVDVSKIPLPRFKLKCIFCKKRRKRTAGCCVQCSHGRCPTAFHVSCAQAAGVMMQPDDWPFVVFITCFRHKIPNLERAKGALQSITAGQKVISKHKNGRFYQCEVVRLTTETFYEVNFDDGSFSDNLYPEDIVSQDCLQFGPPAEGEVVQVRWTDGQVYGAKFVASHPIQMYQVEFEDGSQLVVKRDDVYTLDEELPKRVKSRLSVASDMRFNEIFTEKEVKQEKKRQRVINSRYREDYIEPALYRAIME
Sfp inh = Sfp phosphopantetheinyl transferase inhibition; Biochemical Sfp PPTase activity, qHTS; AID 1490; hit rate 3.5% among 310,000; Potency, µM, for inactives: largest response in the series, negative = inhibition, most hits filed as inhibitors;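 note: the enzyme is Sfp with the accession as filed and its product quenches rhodamine fluorescence; 0% = enzyme reaction without inhibitor and -100% = no enzyme wells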
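Step 1, compound plus 15 nM Sfp-PPTase, 15 min, room temperature. Step 2, add rhodamine-CoA (5 uM) and BHQ-2-YbbR (12.5 uM). Step 3, read 525/598 nm fluorescence at 0 and 30 min.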
HP1b chromo inh = inhibitors of HP1-beta chromodomain binding to methylated histone tails. AlphaScreen HP1-beta / biotin-H3K9me3 peptide binding. Potency, µM (series often up to 114 µM), without a hit: at the highest dose activity change, negative = inhibition, most hits filed as inhibitors. hit rate 0.56% among 390,000. AID 540317; note: nearly all actives have a fitted effect of over 70% in size
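Compound inhibition of the preformed complex between 50 nM HP1-beta and 50 nM biotinylated H3K9me3 peptide was read by AlphaScreen. Buffer was PBS pH 7.4 with 0.01% Tween-20. Incubations ran 30 min at room temperature, with 10 ug/mL donor/acceptor beads.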
G9a inh = inhibitors of human histone lysine methyltransferase G9a; Q96KQ7; G9a H3K9 monomethylation, AlphaScreen, 2 h; Potency, µM (doses to about 102 µM), for inactives: at the highest dose activity, negative = inhibition, hits mostly inhibitors; hit rate 8.8% among 350,000; note: % is set by controls: 0 for no effect and ±100 for the full control effect; nearly all actives have a fitted effect of over 75% in size
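Quantitative HTS format: methyltransferase activity on a biotin-tagged H3K9 peptide is measured by AlphaScreen, using a rabbit anti-monomethyl-H3K9 antibody with streptavidin donor and anti-IgG acceptor beads. Final levels are 20 nM enzyme, 500 nM peptide, 20 uM SAM; 2 h RT.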
BAZ2B block = blocks human BAZ2B; hit rate 4.4% among 360,000; Potency, µM (doses to about 114 µM), without a hit: top-dose activity change, negative = inhibition, most hits filed as inhibitors; AlphaScreen BAZ2B-H3K14Ac peptide displacement; AID 504333; note: % is set by controls: 0 for no effect and ±100 for the full control effect; nearly all actives have a fitted effect of over 60% in size
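Complex of BAZ2B and biotin-H3K14Ac (50 nM apiece) forms over 30 min at RT, then faces library compounds up to 110 uM for another 30 min; AlphaScreen beads added, 20 min dark incubation, luminescence read.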
L3MBTL1 block = blocks human L3MBTL1; hit rate 0.66% among 230,000; AID 485360; Potency, µM (top dose mostly 57.1 µM), for inactives: at the highest dose activity, negative = inhibition, actives largely listed as inhibitors; AlphaScreen L3MBTL1–H3K9me1 peptide binding; Q9Y468; note: % is set by controls: 0 for no effect and ±100 for the full control effect; nearly all actives have a fitted effect of over 60% in size
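L3MBTL1 (50 nM) pre-complexed 30 min with biotinylated H3(1-15)K9me1 peptide (75 nM), then compounds added for 30 min at room temperature; AlphaScreen streptavidin donor/nickel chelate acceptor beads (10 ug/mL final) read after 30 min dark incubation.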
The depositor's hits bear a star; ? = inconclusive; . = not tested or not shown; [ ] = remark or other dose. Calls come from the whole dose curve; as a rule, active = well fitted curve in the direction sought with a large enough effect; inconclusive = small, poorly fitted or top-dose-only effect, or another doubt; inactive = no such curve, though single readings can be large; an effect the other way counts as inactive or inconclusive. Potency is the fitted concentration of half-maximal effect.

SMILES | JMJD2A Tudor | Sfp inh | HP1b chromo inh | G9a inh | BAZ2B block | L3MBTL1 block
c1ccc(SCCN2CCc3ccccc3C2)cc1 | 25µM* | -12% | -32% | 40µM* | 5% | 14%
O=C(C1CCN(Cc2ccc(Cl)cc2)CC1)N1CCN(C(c2ccccc2)c2ccccc2)CC1 | ? | 45µM* | ? | 20µM* | 79µM* | -1%
O=C(OCC1OC(n2ncc(=O)[nH]c2=O)C(OC(=O)c2ccccc2)C1OC(=O)c1ccccc1)c1ccccc1 (stereo not given) | 50µM* | -1% | 19% | 18%[12.7 µM] | 50µM* | .
COc1cccc([C@@H]2CC=C(C(=O)O)[C@H](c3ccc(C)cc3)N2S(=O)(=O)c2ccc(C)cc2)c1 | -5% | . | 33% | . | . | 2%
C(=C\c1ccccc1)/CN1CCN(Cc2ccc3c(c2)OCO3)CC1 | 1.3µM* | -36% | ? | . | 50µM* | -12%
Cc1ccc(/C=C2\Oc3c(ccc(O)c3CN3CCN(C)CC3)C2=O)cc1 | -6% | 0% | 27% | -3% | 2% | .
CC(c1ccco1)N(C(=O)c1ccccc1NS(=O)(=O)c1cc([N+](=O)[O-])ccc1Cl)c1ccccn1 (stereo not given) | 25µM* | ? | -12% | 4µM* | 79µM* | -10%
C(=N/n1c2ccccc2c2ccccc21)/c1ccco1 | ? | -4% | 35µM* | ? | 8.9µM* | ?
CSc1ccccc1NC(=O)c1cccc(S(=O)(=O)N2CCN(C)CC2)c1 | -1% | 6% | 36% | 68% | -10% | .
O=C1C2C3C=CC(CC3)C2C(=O)N1c1ccc(F)cc1 (stereo not given) | 5% | 26% | 45% | 11%[0.501 µM] | -14% | 6%[2.29 µM]
C/C(=N\NS(=O)(=O)c1ccc(C)c([N+](=O)[O-])c1)c1cccs1 | -18% | -12% | 17% | 32µM* | . | -6%
CCN(Cc1nc(-c2ccc(OC)c(OC)c2)no1)C(=O)c1ccc2c(c1)OCO2 | ? | 15% | 11% | ? | 0% | .
CC(=O)c1ccc(NC(=O)c2ccc(-c3nc(COc4ccc(C)cc4)c(C)o3)cc2)cc1 | -9% | . | 45µM* | ? | -21% | .
CC1Cc2ccccc2N1C(=S)NC(=O)C1(C)CC1(Cl)Cl (stereo not given) | -14% | 19% | 2% | 0% | -29% | ?
CN(C)CCCOC1C(C(O)CO)OC2OC(C)(C)O[C@@H]21 (stereo not given in full) | . | 17% | . | 2%[2.33 µM] | . | .
O=[N+]([O-])c1ccccc1CSc1ccccn1 | -15% | -2% | -13% | 50µM* | -2% | 7%
N#CC1=C(N)Oc2c(ccc3ccccc23)C1c1ccsc1 (stereo not given) | -25% | 56µM* | 3% | 45µM* | -10% | -3%
Cc1ccc(NC(=O)/C(=C/c2ccco2)c2ccccc2)c(C)c1 | -14% | -10% | -18% | 50µM* | ? | .
COc1ccc(OC)c(C(=O)COC(=O)c2ccc([N+](=O)[O-])o2)c1 | ? | . | -10% | . | . | -19%
Cc1ccc(C)c(NC(=O)Cn2c(=O)n(CC(=O)NCCc3ccccc3)c(=O)c3ccccc32)c1 | -9% | . | 16% | -24%[59 µM] | 1% | .
